# Measurements as given in PubChem BioAssay AID2550 (Johns Hopkins Ion Channel Center, 2010).
# Among all 310,000 compounds or so, about 380 (0.12%) were called active.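 Rule for the calls: active = B-score of the integrated fluorescence ratio above library mean plus 3 SD, and starting fluorescence ratio within library mean plus 5 SD; inactive = the rest.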 Shown is part of a subset that was picked to be rich in actives.
# Molecular target: Short transient receptor potential channel 6 (Mus musculus) (UniProt Q61143)
# Experiment: small molecules opening TRPC6 cation channel – cell-based, HEK293, membrane potential dye, primary screen (AID 2550);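 note: higher score means more depolarization so channel activation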
# Settings: HEK293-TRPC6 membrane potential dye fluorescence, at 10 µM; stronger effect = higher value
# Chain of Short transient receptor potential channel 6 (Mus musculus) (Q61143 whole entry, looked up): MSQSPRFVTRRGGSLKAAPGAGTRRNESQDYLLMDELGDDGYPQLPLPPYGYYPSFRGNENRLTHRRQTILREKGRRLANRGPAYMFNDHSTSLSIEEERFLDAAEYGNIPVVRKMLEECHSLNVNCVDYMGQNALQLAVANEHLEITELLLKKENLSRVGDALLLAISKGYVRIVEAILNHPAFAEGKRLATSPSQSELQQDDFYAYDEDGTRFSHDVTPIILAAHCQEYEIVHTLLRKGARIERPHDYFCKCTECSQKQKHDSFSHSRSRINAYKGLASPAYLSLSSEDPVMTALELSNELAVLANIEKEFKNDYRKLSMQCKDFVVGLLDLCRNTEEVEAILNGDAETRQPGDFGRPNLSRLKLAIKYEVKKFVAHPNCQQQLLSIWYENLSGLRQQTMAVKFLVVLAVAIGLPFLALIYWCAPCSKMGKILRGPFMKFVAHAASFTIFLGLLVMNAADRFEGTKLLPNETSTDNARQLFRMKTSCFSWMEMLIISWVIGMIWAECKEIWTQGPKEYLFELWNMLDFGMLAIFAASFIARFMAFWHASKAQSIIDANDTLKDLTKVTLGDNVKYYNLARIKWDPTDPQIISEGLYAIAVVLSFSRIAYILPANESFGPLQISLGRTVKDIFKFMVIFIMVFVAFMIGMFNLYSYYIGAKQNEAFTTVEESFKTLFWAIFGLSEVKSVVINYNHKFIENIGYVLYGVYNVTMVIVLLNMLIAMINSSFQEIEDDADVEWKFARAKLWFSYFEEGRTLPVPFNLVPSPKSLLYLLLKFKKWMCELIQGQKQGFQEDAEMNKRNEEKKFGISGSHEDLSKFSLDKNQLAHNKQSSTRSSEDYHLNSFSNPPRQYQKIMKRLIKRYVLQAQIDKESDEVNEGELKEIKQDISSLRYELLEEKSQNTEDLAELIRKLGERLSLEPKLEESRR
row,SMILES,B-score
1,CC(C)C(c1nnnn1C(C)(C)C)N1CCN(Cc2cccnc2)CC1 (configuration not stated),inactive
2,CN(c1ccccc1)c1ccc(/C=c2\s/c(=C(/C#N)C(=O)C(C)(C)C)n(Cc3ccco3)c2=O)cc1,33.3 (active)
3,C=CCN1C(=NC(=O)COc2ccccc2)SC2CS(=O)(=O)CC21 (configuration not stated),inactive
4,CCOc1ccc(CN(C)C(=O)c2ccc(=O)[nH]c2)cc1,inactive
5,Cc1ccc(Cl)cc1N1CCN(C(=O)c2cccc3c(=O)c(C)c(-c4ccccc4)oc23)CC1,inactive
6,Cc1sc(NC(=O)C2C3CCC(O3)C2C(=O)O)c(C(=O)OC(C)C)c1-c1ccc(Cl)cc1 (configuration not stated),inactive
7,COc1ccc(NC(=O)c2oc3ccc(S(=O)(=O)N4CCOCC4)cc3c2C)cc1,inactive
8,CCO/C=C1\C(=O)N(c2ccc(OCC)cc2)C(=O)c2ccccc21,inactive
9,CC1CCCCC1NC(=O)CSc1nnc(-c2ccncc2)n1CCCN(C)C (configuration not stated),inactive
10,CCc1ccc2nc(Nc3ncc(C(C)=O)c(C)n3)nc(C)c2c1,inactive
11,Cc1ccc(-c2csc(NCCc3nc4cc(Cl)c(Cl)cc4n3CCOCCO)n2)cc1,inactive
12,N#C/C(=C/c1ccc(N2CCCCC2)o1)C(=O)NCCc1c[nH]c2ccccc12,33.2 (active)
13,CC(=O)N1N=C(c2ccncc2)OC1(Cc1ccccc1)Cc1ccccc1,inactive
14,O=[N+]([O-])c1cc(Cl)cc(/C=N/NC(=S)Nc2cc(S(=O)(=O)N3CCOCC3)ccc2Cl)c1O,inactive
15,CCOc1ccc(-c2c(C)n([O-])c3c([n+]2=O)CCCC3)cc1,inactive
16,Cc1ccc(-c2ccc(/C=N/NC(=O)CN3CCOCC3)o2)cc1[N+](=O)[O-],inactive
17,Cc1ccc(N(CCC(=O)O)S(=O)(=O)c2cccc(C(F)(F)F)c2)cc1,inactive
18,Cc1cc2c(cc1C)[n+](C)cn2CC(O)COCC1CC=CCC1 (configuration not stated),inactive
19,Cc1cc(Cl)ccc1C(=O)C1CCCN(C(=O)CCN2CCCO2)C1 (configuration not stated),inactive
20,CN1CCN(CCCCOc2ccccc2-c2ccccc2)CC1,inactive
21,CC(C)Cc1oc(C(=O)O)cc1CN,inactive
22,CCCCN=C(N)/C(C(=O)OCC)=C(\O)c1ccc(OC)cc1,inactive
23,CN1CCN(/N=C/c2ccc(C#N)cc2)CC1,inactive
24,O=S(=O)(NC(=S)Nc1ccccc1)c1ccc(F)cc1,inactive
25,O=C(COc1ccc(S(=O)(=O)N2CCOCC2)cc1Cl)N1CCOCC1,inactive
26,CC(=O)Nc1ccc(CN2CCC(Oc3ccc(C(=O)N4CCCC4)cc3)CC2)cc1,inactive

row,SMILES,B-score
1,CC(C)(C)n1nnnc1C(c1ccc2ncccc2c1)N1CCSCC1 (configuration not stated),12.7 (active)
2,Cc1nnc(NC(=O)Cn2c(=O)sc3ccccc32)s1,inactive
3,CCOC(=O)N1CCC(O)(c2cc(C)c(C)cc2C)CC1,inactive
4,CC(C)NC(=O)c1ccc(Sc2ccccc2)c([N+](=O)[O-])c1,inactive
5,Cc1cc(C)cc(C(=O)N(CCc2ccccc2)C2=CC3CCC(C2)N3C)c1 (configuration not stated),inactive
6,O=C(COc1cc2oc(=O)c3c(c2cc1Cl)CCC3)NCCCN1CCOCC1,inactive
7,COc1ccc2[nH]c(=O)c(CNc3ccc(C)c(C)c3)cc2c1,inactive
8,CCN(CC)C(=O)N1CCN(C(=O)c2ccc(C)cn2)CC1,inactive
9,Cc1nn(-c2ccccc2)c2sc(C(=O)N(Cc3ccco3)C(C)C(=O)NC(C)(C)C)cc12 (configuration not stated),inactive
10,Oc1ccc(CNc2ccccc2O)cc1,inactive
11,CCOc1ccc(NC(=O)CN(C)CC(=O)Nc2cccc(Cl)c2C)cc1OCC,inactive
12,CC(NCc1ccccc1OC1CCCC1)c1ccccc1 (configuration not stated),14.5 (active)
13,O=C1CSC2=NCN(c3ccccc3)CN12,inactive
14,CCn1ccnc1CNC(=O)CC1C(=O)NCCN1Cc1ccc(F)cc1Cl (configuration not stated),inactive
15,COc1ccc(C(C)C)cc1S(=O)(=O)Nc1ncn[nH]1,inactive
16,CCN(CC)CCNCc1ccc(OCc2ccc(Cl)nc2)c(OC)c1,inactive
17,COC(=O)c1ccc(NC(=O)CSc2nnc(-c3ccncc3)n2C)cc1,12.9 (active)
18,Cc1cc(N2CCN(c3ccc(F)cc3)CC2)n2ncnc2n1,inactive
19,CCOc1ccc(S(=O)(=O)N2CCC(C(=O)NCc3ccccn3)CC2)cc1Cl,inactive
20,CCOCCCNCc1ccc(OCc2ccc(F)cc2)c(OC)c1,inactive
21,COc1cccc(-c2cccc(NC(=O)C3CCN(C4CCC4)CC3)c2)c1,inactive
22,O=[N+]([O-])c1cccc(/C=N/Nc2ncc(Br)cn2)c1,inactive
23,COc1ccc(CN2CCC(c3nc4ccc(Cl)cc4[nH]3)CC2)cc1,inactive
24,CC(=O)N(Cc1cccs1)C1CCOC(C)(C)C1 (configuration not stated),inactive
25,Cc1ccc(NC(=O)c2sc3nc(N)c(C#N)cc3c2N)cc1,inactive
26,CCC(C(=O)OCC(=O)Nc1ccccc1-c1ccccc1)c1ccccc1 (configuration not stated),inactive

row,SMILES,B-score
1,CC(C)(C)n1nnnc1C(c1ccccc1F)N1CCN(C(=O)c2ccco2)CC1 (configuration not stated),inactive
2,CCOC(=O)N1CCN(C(=O)CSc2nc(=O)n3cccc(C)c3n2)CC1,inactive
3,CC(C)(C)n1nnnc1C(c1ccc(Cl)cc1)N1CCSCC1 (configuration not stated),inactive
4,O=C(O)CCn1c(SCc2cc(=O)n3ccccc3n2)nc2ccsc2c1=O,inactive
5,Cc1cccc2[nH]c(CN(C)C(=O)C3CCC(=O)N(CCc4ccccc4)C3)nc12 (configuration not stated),inactive
6,CC(NC(=O)CNC(=O)Cc1cccc2ccccc12)c1ccc(S(N)(=O)=O)cc1 (configuration not stated),inactive
7,CCOc1ccc(S(=O)(=O)N2CCCCCC2)c2ccccc12,inactive
8,CCCCCCn1cc(C(=O)O)c(=O)c2cc(F)c(N3CCCCC3)cc21,12.2 (active)
9,OCc1nc(CO)n(Cc2ccccc2)n1,inactive
10,CCn1ccnc1CN1CCCC(C(=O)c2ccc3c4c(cccc24)CC3)C1 (configuration not stated),inactive
11,COCCOC(=O)c1sc(=S)n(CCOC)c1N,inactive
12,[O-][n+]1onc2c1CCc1[nH]c(-c3ccccc3)nc1-2,inactive
13,CCOc1ccc(NC(=O)C2CCN(C(=O)N3CCOc4ccccc43)CC2)cc1,inactive
14,CCOCCCN1C(=O)C2C(C(=O)Nc3ccc(OCC)cc3)C3C=CC2(O3)C1C(=O)NC1CCCCC1 (configuration not stated),inactive
15,COc1ccccc1CN1CCNC(=O)C1CC(=O)N(C)CC1CCOCC1 (configuration not stated),inactive
16,Cc1cccc(NC(=O)C(C)N2C(=O)C3C4CC(C(Br)C4Br)C3C2=O)c1 (configuration not stated),inactive
17,CN(C(=O)CC(NC(=O)c1ccccc1)(c1ccccc1)c1ccccc1)c1ccccc1,inactive
18,O=C(Nc1cc(-c2nn(CC(=O)N3CCCCC3)c(=O)c3ccccc23)ccc1N1CCOCC1)c1ccc(Cl)cc1,inactive
19,FC(F)(F)c1cccc(-c2cc3ccccc3nc2N2CCCC2)c1,inactive
20,O=C(NC1CCCCC1)C1CC(=O)N(CCc2ccccc2)C1 (configuration not stated),inactive
21,O=C(Nc1ccc(N2CCCC2=O)cc1)c1cncc(Br)c1,inactive
22,O=C(CCN1C(=O)C2CCCCC2C1=O)Nc1ccc(OC(F)F)cc1 (configuration not stated),inactive
23,CCOC(CNC(=O)C(=O)NCC(c1ccco1)N1CCN(c2ccc(OC)cc2)CC1)OCC (configuration not stated),inactive
24,O=C1NC(=O)C(c2ccc(Cl)cc2)N1 (configuration not stated),inactive
25,Cn1c(-c2ccc(C(=O)c3ccccc3)s2)nc2ccccc21,inactive
